Assay results published in PubChem BioAssay (NCATS).
Records with an inconclusive call do not appear. Unmarked numbers belong to inactive results. Activity calls are given as the source filed them. Calls come from the whole dose curve; as a rule, active = well fitted activation curve with a large enough effect in the main read-out, with a control signal flat (not every such curve was filed as active); inconclusive = small, poorly fitted or top-dose-only effect, or effect the other way, or a change in a side signal; inactive = flat fitted curve, though single readings scatter. Starred links: 1 amine or outer side, 2 acyl side, 3 side chain; linkers in the order of their positions; H or OH if unused. Positions of bridges follow the written chain, without caps; N, C: chain ends. Bridge positions count the residues as written; N and C are the ends. Non-standard residues stand in square brackets, D forms with d. Square brackets hold non-standard residues; d marks the D form. Residues, ends and D or L forms follow the SMILES beside them. Peptide text beside a SMILES is read from it. * marks the point of attachment. *: point of attachment. Ileψ(thiazoline)Cys = CC[C@H](C)[C@H](N)C1=N[C@H](C(=O)*)CS1; X1 = NC1=N[C@@H](O)C[C@@H]([C@@H](N[*:1])C(=O)[*:2])N1; ΔAla(Z-3-ureido) = NC(=O)N/C=C(\N)C(=O)O; d(aIle) = CC[C@H](C)[C@@H](N)C(=O)O; β3hOrn = NCCC[C@H](N)CC(=O)*; dOrn = NCCC[C@@H](N)C(=O)O; Dap = NC[C@H](N)C(=O)O

Biological target: 3',5'-cyclic-AMP phosphodiesterase 4B (Homo sapiens) (UniProt Q07343)
Sequence (Q07343 whole entry, looked up): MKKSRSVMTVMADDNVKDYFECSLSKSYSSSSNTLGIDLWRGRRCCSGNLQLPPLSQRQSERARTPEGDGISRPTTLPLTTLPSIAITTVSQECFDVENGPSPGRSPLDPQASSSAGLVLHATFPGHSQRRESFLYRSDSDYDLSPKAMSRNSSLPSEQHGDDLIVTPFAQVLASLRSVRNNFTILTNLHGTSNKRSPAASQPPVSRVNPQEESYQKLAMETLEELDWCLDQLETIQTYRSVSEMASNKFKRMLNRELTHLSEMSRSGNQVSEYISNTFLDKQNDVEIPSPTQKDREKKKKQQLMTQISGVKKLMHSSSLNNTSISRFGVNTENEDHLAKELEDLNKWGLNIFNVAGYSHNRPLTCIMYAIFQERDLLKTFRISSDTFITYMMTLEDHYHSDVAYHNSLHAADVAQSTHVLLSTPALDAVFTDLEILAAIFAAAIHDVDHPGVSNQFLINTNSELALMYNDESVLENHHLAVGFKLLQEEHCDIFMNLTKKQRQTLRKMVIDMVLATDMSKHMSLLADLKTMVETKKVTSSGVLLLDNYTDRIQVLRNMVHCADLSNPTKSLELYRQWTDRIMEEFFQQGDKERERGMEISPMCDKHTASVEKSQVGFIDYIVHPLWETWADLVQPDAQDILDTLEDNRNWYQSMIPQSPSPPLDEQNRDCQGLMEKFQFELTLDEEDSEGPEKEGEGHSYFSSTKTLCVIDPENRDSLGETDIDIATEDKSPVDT
Assay: qHTS Assay for Inhibitors of PDE-IV (AID 607); note: % of control where 0% means no effect
Settings: HEK293 ACTOne CNG channel cells, membrane potential fluorescence; series mostly up to 22.9 µM; activation (PDE inhibition): at the top concentration
In short: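 The readout is membrane depolarisation from a cAMP-sensing CNG channel, detected with a potential dye at ex 535/em 590. Cells were HEK293-derived (endogenous PDE-IV) at 1000 cells/well, titrated up to 22.9 uM final.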

SMILES	activation (PDE inhibition)	outcome
C[N+]1(C)CCC[C@H]1C(=O)[O-]	-9.35%	–
C[C@H](O)Cn1cnc2c1c(=O)n(C)c(=O)n2C	-1.85%	–
CCCCC[C@H](O)/C=C\[C@@H]1[C@H](O)CC(=O)[C@@H]1CCCCCCC(=O)O	5.86%	–
CC(=C(CCOP(=O)(O)O)SC(=O)c1ccccc1)N(C=O)Cc1cnc(C)nc1N	6.74%	–
CC(C)(CO)[C@H](O)C(=O)NCCC(=O)O	17.5%	–
NC[C@@H]1O[C@@H](O[C@H]2[C@H](O)[C@H](O[C@@H]3O[C@H](CO)[C@@H](O)[C@H](N)[C@@H]3O)[C@@H](N)C[C@H]2N)[C@H](N)C[C@@H]1O	-1.29%	–
S=C(NC1CCCCC1)N1CCC([C@H]2C=NC=N2)CC1	4.45%	–
CCc1c(C)[nH]c2c1C(=O)[C@H](CN1CCOCC1)CC2	0.705%	–
C=C1c2c(Cl)ccc(O)c2C(O)=C2C(=O)[C@@]3(O)C(O)=C(C(N)=O)C(=O)[C@@H](N(C)C)[C@@H]3[C@@H](O)[C@H]12	2.7%	–
CCC(=O)OCC(=O)[C@@]1(OC(=O)CC)[C@H](C)C[C@@H]2[C@@H]3[C@H]([C@@H](O)C[C@@]21C)[C@]1(C)C=CC(=O)C=C1C[C@@H]3Cl	-10.6%	–
Nc1nc(=S)c2ncn([C@H]3O[C@@H](CO)[C@@H](O)[C@@H]3O)c2[nH]1	2.04%	–
C[C@H](CCC(=O)O)[C@H]1CC[C@@H]2[C@H]3[C@@H](CC[C@@]21C)[C@]1(C)CC[C@H](O)C[C@@H]1C[C@@H]3O	14.5%	–
CS(=O)(=O)c1ccc([C@H](O)[C@H](CF)NC(=O)C(Cl)Cl)cc1	-3.53%	–
CC[C@]1(c2ccccc2)NC(=O)N(C)C1=O	-14.1%	–
CC[C@H](C)[C@H](N)C1=N[C@H](C(=O)N[C@@H](CC(C)C)C(=O)N[C@@H](CCC(=O)O)C(=O)N[C@@H](C(=O)N[C@H]2CCCCNC(=O)[C@@H](CC(N)=O)NC(=O)[C@@H](CC(=O)O)NC(=O)[C@@H](Cc3cnc[nH]3)NC(=O)[C@@H](Cc3ccccc3)NC(=O)[C@@H]([C@@H](C)CC)NC(=O)[C@@H](CCCN)NC2=O)[C@@H](C)CC)CS1 ({Ileψ(thiazoline)Cys}-LE[d(aIle)]K[dOrn][d(aIle)][dF][dH][dD][dN]; lactam 4-C)	-9.25%	–
CO[C@@H]1C=CO[C@]2(C)Oc3c(C)c(O)c4c(O)c(c(C=NN5CCN(C)CC5)c(O)c4c3C2=O)NC(=O)C(C)=CC=C[C@H](C)[C@H](O)[C@H](C)[C@H](O)[C@H](C)[C@H](OC(C)=O)[C@H]1C	-6.91%	–
COCCOC(=O)C1=C(C)NC(C)=C(C(=O)OC(C)C)[C@H]1c1cccc([N+](=O)[O-])c1	7.8%	–
C=C1CC23C[C@H]4[C@@H]5[C@@]6(C)C[C@H](OC(=O)c7ccccc7)[C@@H](OC(C)=O)[C@]57[C@@H]2[C@@H](OC(C)=O)[C@H]1[C@@H](O)[C@H]3[C@H]7N4C6	3.35%	–

SMILES	activation (PDE inhibition)	outcome
O=C(N/N=C\c1ccc([N+](=O)[O-])o1)c1ccc(O)cc1	0.624%	–
C[C@@H](CNC1CCCCC1)OC(=O)c1ccccc1	18.3%	–
CCOC(=O)O[C@@H](C)OC(=O)[C@@H]1N2C(=O)[C@@H](NC(=O)[C@@H](N)c3ccccc3)[C@H]2SC1(C)C	18.8%	–
CC#C[C@@]1(O)CC[C@H]2[C@@H]3CCC4=CC(=O)CCC4=C3[C@H](c3ccc(N(C)C)cc3)C[C@]21C	-12.3%	–
Cc1cccc(CN2CCN([C@@H](c3ccccc3)c3ccc(Cl)cc3)CC2)c1	-0.955%	–
Cc1ccsc1/C=C\C1=NCCCN1C	-4.82%	–
CC(=O)O[C@H]1C[C@H]2CC[C@@H]3[C@@H](CC[C@]4(C)[C@H](OC(C)=O)[C@H]([N+]5(C)CCCCC5)C[C@@H]34)[C@]2(C)C[C@H]1[N+]1(C)CCCCC1	4.45%	–
O[C@H](c1cc(C(F)(F)F)nc2c(C(F)(F)F)cccc12)[C@H]1CCCCN1	-13.3%	–
O=C(O)COCCN1CCN([C@@H](c2ccccc2)c2ccc(Cl)cc2)CC1	10%	–
C[N+]1(C)CC[C@@H](OC(=O)[C@@](O)(c2ccccc2)C2CCCC2)C1	9.02%	–
NCCC[C@H](N)CC(=O)N[C@H]1CNC(=O)[C@@H]([C@@H]2C[C@H](O)N=C(N)N2)NC(=O)/C(=C/NC(N)=O)NC(=O)[C@@H](CO)NC(=O)[C@@H](CO)NC1=O (β3hOrn-[Dap][dS][dS][ΔAla(Z-3-ureido)][X1]; lactam 1-C)	10.7%	–
C=CCO[C@@H](Cn1ccnc1)c1ccc(Cl)cc1Cl	8.8%	–
C#C[C@]1(O)CC[C@@H]2[C@H]3CCC4=CCCC[C@@H]4[C@@H]3CC[C@@]21C	29.3%	–
CC1(C)[C@@H](OC(=O)CCC(=O)O)CC[C@@]2(C)[C@H]1CC[C@@]1(C)[C@H]2C(=O)C=C2[C@H]3C[C@](C)(C(=O)O)CC[C@]3(C)CC[C@@]21C	-1.35%	–
COc1ccc([C@@H]2CC(=O)c3c(O)cc(O)cc3O2)cc1O	–	inactive
OCCOCCN1CCN([C@@H](c2ccccc2)c2ccc(Cl)cc2)CC1	16.5%	–
C[C@H](CCC(=O)O)[C@H]1CC[C@@H]2[C@@H]3[C@@H](O)C[C@H]4C[C@@H](O)CC[C@@]4(C)[C@H]3CC[C@@]21C	-2.48%	–
O=C(N[C@@H](CO)[C@@H](O)c1ccc([N+](=O)[O-])cc1)C(Cl)Cl	8.92%	–
